Tested on: Inhibin beta A chain (activin A)
Assay: small molecules binding activin A – biochemical, small-molecule microarray, 635 nm fluorescence scan, primary screen (AID 1107);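 further: mouse activin A protein probed at 4.33 µg/mL on printed slides; score merges bound-protein fluorescence near 667 nm with spot signal-to-noise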
Details: INHBA, higher = more signal

SMILES	composite z-score
CCOC(=O)[C@H]1C/C=C/C[C@H](C(=O)OCC)C(=O)O[C@H]2[C@@H](OC)O[C@H](CO)[C@@H](OC(=O)Nc3ccc(C#N)cc3)[C@@H]2OC1=O	0.189
C#CCN(Cc1ccccc1Br)C(/C=C/c1ccccc1)CO (centres undefined)	0.904
CC(C)[C@@H](CO)NC(=O)[C@H]1[C@@H](c2ccccc2)N(c2ccccc2)O[C@@H]1C	0.197
[N-]=[N+]=Nc1ccccc1C[C@]1(C(=O)NCC(O)CO)N=C(c2ccc(OCCCO)cc2)O[C@H]1c1ccccc1N=[N+]=[N-] (some centres undefined)	1.01
C=CC[C@]1(C(=O)NCCCOC)N=C(c2ccc(OCCCO)cc2)O[C@H]1c1ccccc1N=[N+]=[N-]	1.29
C=CCOC(=O)[C@H]1[C@@H]2C(=O)O[C@@H](c3ccccc3)[C@@H](c3ccccc3)N2[C@@H](c2ccc(OCCOC(=O)[C@H]3C[C@H]4C(=O)N5CCC[C@H]5C(=O)N4[C@H]3c3ccc(O)cc3)cc2)[C@]12C(=O)Nc1ccccc12	0.39
CN(C)CCCCCCNC(=O)[C@@H]1C[C@@H]2C(=O)N[C@@H](CCCCN)C(=O)N2[C@@H]1c1cccc(OCCO)c1	1.55
COCCOC(=O)N1C(=O)[C@@]2(c3cc(C#Cc4ccc(OC)cc4)ccc31)[C@H](C(N)=O)[C@H]1C(=O)O[C@H](c3ccccc3)[C@H](c3ccccc3)N1[C@@H]2c1ccccc1OCCO	0.312
CCOC(=O)[C@H]1C/C=C/C[C@H](C(=O)OCC)C(=O)O[C@H]2[C@@H](OC)O[C@H](CO)[C@@H](OC(=O)Nc3cccc(F)c3)[C@@H]2OC1=O	0.519

From PubChem BioAssay
